# Data: the supplement of paper PMC12494721
# Counter-ions that a name gives are not always drawn.
# Assays:
# Conditions in all cases: incubation time: 27 h, anaerobic, 37 °C;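 for the amine columns active = adjusted P below 0.05 in both replicates with a change the same way and a mean fold change under 0.8 or over 1.25; inactive = the rest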
# [1] = tested on: Clostridium sporogenes DSM 1664; assay: growth (OD595) fold change vs plate DMSO controls (fold change (ratio)); higher = more growth
# Summary of the method: (§1)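 The measure reported is growth, taken as fold change against the median of DMSO controls on the same plate. Anaerobic mGAM cultures in 96-well plates (27 h, 37 °C) were read at 595 nm, blank-subtracted, corrected for compound background using 20 µM compound solutions in water, and multiplied by a calibration factor of 5 to give OD. Any fold change above 1.5 became NA, and 2 biological replicates were averaged.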
# [2] = tested on: Escherichia coli IAI1; assay: as above
# Summary of the method: as §1
# [3] = tested on: Klebsiella aerogenes DSM 30053; assay: as above
# Summary of the method: as §1
# [4] = tested on: Ruminococcus gnavus DSM 108212; assay: as above
# Summary of the method: as §1
# [5] = tested on: Klebsiella aerogenes DSM 30053; assay: fold change of Histamine concentration vs plate DMSO controls (fold change (ratio)); higher = more amine produced, active = hit call of the paper (significant change in both replicates, either direction)
# Summary of the method: (§2)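 Amine values are fold changes relative to DMSO-only wells on the same plate. They derive from 27 h, 37 °C anaerobic mGAM cultures of four gut bacterial strains in 80 µL wells, dosed at 20 µM final, or 50 µM final for sweeteners. Extraction of the whole culture, LC–triple-quadrupole MS in dynamic MRM mode, external calibration curves and within-batch drift correction were used, with 2 biological replicates averaged.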
# [6] = tested on: Clostridium sporogenes DSM 1664; assay: fold change of Tryptamine concentration vs plate DMSO controls (fold change (ratio)); higher = more amine produced, active = hit call of the paper (significant change in both replicates, either direction)
# Summary of the method: as §2
# [7] = tested on: Ruminococcus gnavus DSM 108212; assay: as above
# Summary of the method: as §2
# [8] = tested on: Escherichia coli IAI1; assay: fold change of Putrescine concentration vs plate DMSO controls (fold change (ratio)); higher = more amine produced, active = hit call of the paper (significant change in both replicates, either direction)
# Summary of the method: as §2
# [9] = tested on: Klebsiella aerogenes DSM 30053; assay: as above
# Summary of the method: as §2
# [10] = tested on: Escherichia coli IAI1; assay: fold change of Cadaverine concentration vs plate DMSO controls (fold change (ratio)); higher = more amine produced, active = hit call of the paper (significant change in both replicates, either direction)
# Summary of the method: as §2
# [11] = tested on: Klebsiella aerogenes DSM 30053; assay: as above
# Summary of the method: as §2
# [12] = tested on: Ruminococcus gnavus DSM 108212; assay: fold change of 2-Phenylethylamine concentration vs plate DMSO controls (fold change (ratio)); higher = more amine produced, active = hit call of the paper (significant change in both replicates, either direction)
# Summary of the method: as §2
Compound,growth [1],growth [2],growth [3],growth [4],fold change of Histamine concentration [5],fold change of Tryptamine concentration [6],fold change of Tryptamine concentration [7],fold change of Putrescine concentration [8],fold change of Putrescine concentration [9],fold change of Cadaverine concentration [10],fold change of Cadaverine concentration [11],fold change of 2-Phenylethylamine concentration [12]
O=C(O)/C=C/c1ccc(Cn2ccnc2)cc1 [Ozagrel hydrochloride] (20 µM),0.923,0.982,0.994,0.975,1.02 (inactive),1.01 (inactive),1.04 (inactive),1.01 (inactive),0.993 (inactive),1.01 (inactive),0.986 (inactive),0.999 (inactive)
NC(=O)c1cccnc1 [Nicotinamide] (20 µM),0.909,0.979,0.964,0.672,0.994 (inactive),0.971 (inactive),0.993 (inactive),1.02 (inactive),0.896 (inactive),1 (inactive),1.1 (inactive),0.953 (inactive)
COc1cc(C(=O)NS(=O)(=O)c2ccccc2C)ccc1Cc1cn(C)c2ccc(NC(=O)OC3CCCC3)cc12 [Zafirlukast] (20 µM),0.542,0.946,0.99,0.355,1.05 (inactive),0.371 (active),0.582 (active),0.977 (inactive),1.02 (inactive),1.02 (inactive),1.01 (inactive),0.814 (inactive)
NC[C@H]1CC[C@H](C(=O)O)CC1 [Tranexamic acid] (20 µM),1.06,1.02,1,1.14,0.965 (inactive),1.03 (inactive),0.85 (inactive),0.977 (inactive),1.01 (inactive),1.01 (inactive),1.01 (inactive),0.849 (inactive)
C[C@]12CC[C@@H]3c4ccc(O)cc4CC[C@H]3[C@@H]1C[C@@H](O)[C@@H]2O [Estriol] (20 µM),1.12,0.963,1.17,1.15,0.888 (inactive),1.01 (inactive),0.936 (inactive),0.991 (inactive),0.993 (inactive),1.02 (inactive),1.02 (inactive),0.884 (inactive)
NC(CO)C(=O)NNCc1ccc(O)c(O)c1O (stereo not drawn) [Benserazide hydrochloride] (20 µM),0.879,1.06,0.985,0.988,1.08 (inactive),0.965 (inactive),1.03 (inactive),1.19 (inactive),1.03 (inactive),0.994 (inactive),0.991 (inactive),1.03 (inactive)
CC(=C(CCO)SSCC1CCCO1)N(C=O)Cc1cnc(C)nc1N (stereo in doubt) [Fursultiamine hydrochloride] (20 µM),1.08,1.03,0.989,0.992,1.04 (inactive),0.983 (inactive),0.969 (inactive),1.09 (inactive),1.01 (inactive),0.973 (inactive),0.986 (inactive),0.967 (inactive)
CCN(CC)C(=O)N1CCN(C)CC1 [Diethylcarbamazine citrate] (20 µM),1.12,0.975,1.04,0.977,0.954 (inactive),1.03 (inactive),0.976 (inactive),0.988 (inactive),0.985 (inactive),1.02 (inactive),1 (inactive),0.905 (inactive)
Nc1ccc(S(=O)(=O)Nc2ncccn2)cc1 [Sulfadiazine] (20 µM),0.978,0.939,1.06,0.958,0.966 (inactive),0.955 (inactive),0.997 (inactive),0.976 (inactive),1 (inactive),1.03 (inactive),1.01 (inactive),1.02 (inactive)
Cc1ccccc1C(=O)Nc1ccc(C(=O)N2CCCC(O)c3cc(Cl)ccc32)c(C)c1 (stereo not drawn) [Tolvaptan] (20 µM),1.16,0.991,0.985,1.06,1.05 (inactive),0.919 (inactive),0.964 (inactive),0.955 (inactive),1.01 (inactive),0.995 (inactive),1 (inactive),0.924 (inactive)
Cc1ccc(-c2ncc(Cl)cc2-c2ccc(S(C)(=O)=O)cc2)cn1 [Etoricoxib] (20 µM),1.04,1.02,1.14,0.73,0.814 (inactive),1.16 (inactive),1.1 (inactive),1.05 (inactive),0.959 (inactive),0.905 (inactive),1.03 (inactive),1.19 (inactive)
CCN[C@@H]1C[C@H](N)[C@@H](O[C@H]2OC(CN)=CC[C@H]2N)[C@H](O)[C@H]1O[C@H]1OC[C@](C)(O)[C@H](NC)[C@H]1O [Netilmicin sulfate] (20 µM),0.949,0.93,0.898,0.912,0.845 (inactive),1.02 (inactive),0.901 (inactive),0.947 (inactive),0.995 (inactive),0.982 (inactive),0.993 (inactive),0.948 (inactive)
COc1ccc(C2CNC(=O)C2)cc1OC1CCCC1 (stereo not drawn) [Rolipram] (20 µM),0.936,0.98,1.03,0.936,0.951 (inactive),1.03 (inactive),1.03 (inactive),0.954 (inactive),0.989 (inactive),0.984 (inactive),1 (inactive),1.06 (inactive)
Fc1ccc([C@@H]2CCNC[C@H]2COc2ccc3c(c2)OCO3)cc1 [Paroxetine hydrochloride] (20 µM),1.01,1.06,0.971,0.929,1.05 (inactive),0.925 (inactive),0.833 (inactive),0.692 (inactive),0.991 (inactive),1.69 (active),0.991 (inactive),0.885 (inactive)
CC(C)(C)c1ccc(C(=O)CCCN2CCC(OC(c3ccccc3)c3ccccc3)CC2)cc1 [Ebastine] (20 µM),1.13,1,1.01,0.852,1.02 (inactive),0.991 (inactive),0.856 (inactive),1.02 (inactive),1 (inactive),1.01 (inactive),0.983 (inactive),1.02 (inactive)
O=C(Nc1ccc([N+](=O)[O-])cc1Cl)c1cc(Cl)ccc1O [Niclosamide] (20 µM),0.924,1.12,1.1,0.78,0.97 (inactive),1.02 (inactive),0.887 (inactive),1.22 (inactive),1.03 (inactive),1.31 (active),0.992 (inactive),0.934 (inactive)
COC1=CC(=O)C[C@@H](C)[C@]12Oc1c(Cl)c(OC)cc(OC)c1C2=O [Griseofulvin] (20 µM),0.993,1.02,0.922,0.915,1.02 (inactive),1.03 (inactive),0.993 (inactive),1.01 (inactive),0.989 (inactive),1.03 (inactive),0.999 (inactive),0.98 (inactive)
O=C(CCCCCCC(=O)Nc1ccccc1)NO [Vorinostat] (20 µM),0.808,1.07,0.974,1.04,1.17 (inactive),0.962 (inactive),1.05 (inactive),1.11 (inactive),0.99 (inactive),0.99 (inactive),0.967 (inactive),1.1 (inactive)
Cc1nc2n(c(=O)c1CCN1CCC(c3noc4cc(F)ccc34)CC1)CCCC2O (stereo not drawn) [Paliperidone] (20 µM),0.897,1.01,0.982,1,1.05 (inactive),0.998 (inactive),0.966 (inactive),1.06 (inactive),1.02 (inactive),0.993 (inactive),0.986 (inactive),0.983 (inactive)
N[C@H](Cc1ccccc1)C(=O)O [D-phenylalanine] (20 µM),1.13,1.02,0.991,0.917,0.946 (inactive),1.1 (inactive),0.973 (inactive),1.06 (inactive),1.02 (inactive),0.961 (inactive),1.01 (inactive),0.968 (inactive)
CN(C)CCN(Cc1ccccc1)c1ccccn1 [Tripelennamine hydrochloride] (20 µM),1.03,0.99,1.02,0.946,0.957 (inactive),1.01 (inactive),1.02 (inactive),0.85 (inactive),1.01 (inactive),1.38 (active),1 (inactive),1.03 (inactive)
COCC1=C(C(=O)OC(C)OC(=O)OC(C)C)N2C(=O)[C@@H](NC(=O)/C(=N\OC)c3csc(N)n3)[C@H]2SC1 (stereo partly drawn) [Cefpodoxime proxetil] (20 µM),1.05,1.01,1.04,1.18,1.06 (inactive),0.946 (inactive),0.622 (inactive),0.972 (inactive),1.03 (inactive),1.43 (active),0.986 (inactive),0.605 (inactive)
CCOc1ccc(Cc2nccc3cc(OCC)c(OCC)cc23)cc1OCC [Ethaverine hydrochloride] (20 µM),0.848,0.99,0.954,1.05,1 (inactive),0.945 (inactive),0.935 (inactive),1.05 (inactive),1.01 (inactive),1.03 (inactive),0.982 (inactive),0.895 (inactive)
C#C[C@]1(O)CC[C@H]2[C@@H]3CCC4=Cc5oncc5C[C@]4(C)[C@H]3CC[C@@]21C [Danazol] (20 µM),0.903,0.883,0.858,0.744,1.07 (inactive),0.887 (inactive),1.03 (inactive),1.01 (inactive),1.02 (inactive),0.994 (inactive),0.993 (inactive),0.997 (inactive)
